Data on 92 sequences can be found in the supplement of paper PMC11417369.

± gives the standard deviation of the averaged measurements. Over roughly 25,000 sequences, “ln(normalized median fluorescence intensity)” has its median near 7.9; the highest 2% begin near 11. This excerpt belongs to a sample that is enriched for the highest values.

The test system of this assay is PfAP2-I AP2 domain 3 (GST-tagged). The experiment in a line: gcPBM binding intensity (ln(normalized median fluorescence intensity)); higher = stronger DNA binding. The method in brief: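 GST-tagged P. falciparum DNA-binding domains produced in E. coli were incubated for 1 h on an Agilent 4 × 180k array of primer-extended double-stranded 36-bp intergenic genomic probes with negative controls. Binding intensity is the highest Masliner-normalised natural-log median intensity across replicate spots of either probe orientation, with bound protein detected by Alexa488 anti-GST antibody at 488 nm.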
Regarding “TGATTATAAAAGTAGGTGCTACAAAAATTACACATT [GTGCAC_site9530]”, the “gcPBM binding intensity (ln)” value turned out to be 8.7 ± 0.45.
As for “TATATATATATATGTGCACACATAAAGATATTATTT [CACACA_site3734]”, the figure is 10.18 ± 0.021; as for “TTCATTAAATAGAACAAAATAATAATATAACAACAA [GTGCAC_negctrl_site116]”, 7.74 ± 0.53.
As for “TAATATATATAACAAGTGCAAAAAAATATAGATATT [GTGCAC_site9625]”, the figure is 9.38 ± 0.33; as for “TTTTCCATAAGAATTACACACAGAAAGGATAAGTAT [CACACA_site105]”, 8.04 ± 0.73; as for “TTTTTTTTTTTTTCAAGTACATATATATATATATAA [XGTACX_site2098]”, 7.99 ± 0.45.
Next, TATTTTTTTTGTTAGGTGCATTTACATTTATTTTTA: 10.8 ± 0.61.
With TATTATTCAAAATTTGTGCACAAAATTAAAGGAACA, the “gcPBM binding intensity (ln)” value is 10.8 ± 0.27.
As for “TTTTATATCTACCTTTGTACATATTTATTTTTTTTA [XGTACX_site7872]”, the figure is 8.01 ± 0.74; as for “ATATATATATATGTTTATTTATTTGAACGATTGTGG [CACACA_negctrl_site828]”, 9.4 ± 0.56.
For the sequence “TTATTATTATATGAATGTACTTAAAAATACATTTTG [XGTACX_site2959]”, the “gcPBM binding intensity (ln)” value amounted to 7.43 ± 0.49.
As for TTTTGTTATTTTTCAGTGCAATATGATAATAATATA, the “gcPBM binding intensity (ln)” value came out at 10.5 ± 0.46.
Next, “TCTTTATATCATCTTTCTAAATATATATATATATAA [CACACA_negctrl_site77]”: 7.84 ± 0.55.
As to “ATTAAAAGTTTATACAAATAAAAAACAAAACAAAAA [CACACA_negctrl_site1030]”, the “gcPBM binding intensity (ln)” value was found to be 7.7 ± 0.55.
Next, “TTTAGCACAAACAAAAAAAAAATAGAAAAAAATATA [CACACA_negctrl_site1772]”: 7.59 ± 0.61; “TAAAATAAATTGTGCACACATATTTATAAATATGAA [CACACA_site2331]”: 11.3 ± 0.35; “AACTCATAGCGGTGTGCACACAAAAAATTAAAAAAA [CACACA_site3033]”: 9.9 ± 0.2.
Take “AAATCGTAATATATTTGTACTTATTTGAAAAATCCA [XGTACX_site8141]”: the “gcPBM binding intensity (ln)” value was 7.76 ± 0.33.
As for “AATATTGCACCATTTTGTACATAATATATTCAAATA [XGTACX_site475]”, the figure is 11.7 ± 0.74.
Next, ATTATTTGATTAAAGGTGCAAGGATAATAATAAAAC: 9.47 ± 0.17; “GAGATTTATTTATGTGCACACTAGAACAATTGGATC [CACACA_site2090]”: 9.99 ± 0.42.
On to “ATATATTTTAGGAGAGTGCATTTAATATTATTTAAT [GTGCAC_site9444]”, for which the “gcPBM binding intensity (ln)” value was 10.7 ± 0.62.
As for “AAGCATATTATAAACACACACTGTATAAAGATATAT [CACACA_site6277]”, the figure is 7.66 ± 0.67.
Next, “TTTTAAACAAAAATTTGTACACAATAATTAAATATA [XGTACX_site6755]”: 7.79 ± 0.32; “AATAATGAAACAGGAAAAAAATATTGTTAAAATGTA [XGTACX_negctrl_site400]”: 7.95 ± 0.78.
Next, GGGAAAATAAATAAAGTGCAGATATTAAAAGTTGTA: 8.85 ± 0.31; “TGCTATATAATATGAGCACACATAAGATTTGGTGTT [CACACA_site8148]”: 8.05 ± 0.6; AAAAAAAAAAAATACGTGCACTATGATATATTATAT: 11.4 ± 0.36.
As to “GAAAATATTATAGCACCACACACTTATTTTATATAT [CACACA_site2265]”, the “gcPBM binding intensity (ln)” value stood at 10.5 ± 0.71.
As for “CAGGTGCACTATATTACACACGCTTCTTTTTTTTTA [CACACA_site2069]”, the figure is 11.7 ± 0.59.
As for “ATATTTTAATTATAAAGTACATAAAAATATATAAAC [XGTACX_site6705]”, the figure is 7.92 ± 0.35.
As for AGGGAAAAAAAAAAAGTGCATTTGTATTAAATGAAT, the figure is 9.9 ± 0.028; as for “AATATGTTATAAATATGTTATAAATAATAAATAAAT [GTGCAC_negctrl_site135]”, 7.74 ± 0.62; as for “TTAACGTAAAATATAGTGCATAGTATCATATTGATA [GTGCAC_site9527]”, 9.5 ± 0.099.
Turning to “ATTGTGCACTTATATGCACACATTTTAGTTTTTTTT [CACACA_site2028]”, the “gcPBM binding intensity (ln)” value came out at 11.4 ± 0.69.
Next, “ACCCATTTGATAATAATGCACACCACATATATTTAT [CACACA_site3061]”: 11 ± 0.63; “TAAATGAGAAGGACTGCACACTAAAATGGAAGGAGA [CACACA_site8449]”: 8.23 ± 0.71.
As to “AATTTGTAAAATAAGGTGCGTATAAAAAATTATATT [GTGCAC_site9676]”, the “gcPBM binding intensity (ln)” value was 9.71 ± 0.2.
Next, TTTGGAATATTAATTGTGCACTTAAAAAGTTAATTA: 11 ± 0.35; TATATGTATGTTTGTGTGCACACATAAATATTATAT: 9.79 ± 0.042.
As for “ATGTAGAAGTAATGCACACATATGTATTTATATATA [CACACA_site5391]”, the figure is 10.9 ± 0.68; as for “AAAAAGAACAGAAACACACAAATAAAATAAAATTGT [CACACA_site6921]”, 7.72 ± 0.61; as for “TTTTTTTTTTCTTTTTGTACATATTCATAACAAGTA [XGTACX_site2784]”, 8.12 ± 0.5.
As for “TCTTTTTTTTCTTTTTTTTTATTTAAATATCAAGTA [CACACA_negctrl_site1354]”, the figure is 7.59 ± 0.34; as for TATTTTTATAAGAGCATGCACTGTTTAAAATGGTAT, 8.37 ± 0.45.
Regarding “TATAATATATTCATGTGTACATATATTTCGAACATA [XGTACX_site1754]”, the “gcPBM binding intensity (ln)” value worked out at 8.01 ± 0.2.
Next, “TTGATATATAATAATACACACTTACATAATTAATTA [CACACA_site4320]”: 7.88 ± 0.37; “TATTTTAAAACAAAAATATAATTTCATAAAAATATA [CACACA_negctrl_site394]”: 7.2 ± 0.47.
Next, “CCTATCCAGACATATACACACATATCTATTTATATA [CACACA_site5001]”: 8.01 ± 0.57.
Next, “TATGTCCATATTTCCACACACATATTATTTTTATAT [CACACA_site3798]”: 8.18 ± 0.53.
Consider “TCCCAATTTCTATCCTGTACAGACATAAATATATAC [XGTACX_site5937]”, for which the “gcPBM binding intensity (ln)” value worked out at 8.31 ± 0.49.
Next, “CCTTTCCTTTTATAAGTGCATATAACAAATGTATAC [GTGCAC_site9872]”: 10 ± 0.11; ATAATTTCATAATACGTGCACATAATATATAAAAAA: 11.385 ± 0.007; CATAACATAAAATAGGTGCACAAAAATTGTAATTGA: 11.37 ± 0.021.
Next, “ACACATAATATAAAGGTGCTATATTGTATTCATTTT [GTGCAC_site9457]”: 10.1 ± 0.2.
As for “TTGTAATTTATTCAAACACACAATTTGGACCTTTTT [CACACA_site1063]”, the figure is 7.45 ± 0.51.
In the case of “GAAAAAAAAATATCTTGTACTTACATAACTATTGGT [XGTACX_site5326]”, the “gcPBM binding intensity (ln)” value was determined as 7.61 ± 0.5.
Next, “TAGAACAAATAAAACACACACATATATATATATATG [CACACA_site2768]”: 8.06 ± 0.41; “TTGCATTAATTTATGTGTACATATAAATTTTTATTT [XGTACX_site3060]”: 8.21 ± 0.15.
As to “AAAAAAGACCATGTTAGTACATAAGATTTTTTTCAT [XGTACX_site4298]”, the “gcPBM binding intensity (ln)” value was 7.53 ± 0.57.
Next, “ATATTGTTATATGTTTGTACATATTTTTTATATTTT [XGTACX_site6834]”: 7.7 ± 0.64; “ATATATATATATATATGTACTAATTAATATTTCGAG [XGTACX_site580]”: 9.45 ± 0.49; “ATATATTTGATAAGAGTGCACAAATACATACATACA [GTGCAC_site9704]”: 10.94 ± 0.071.
Next, “ACCATATAATTTTTTTGTACATAATGATTTTTTTTT [XGTACX_site1104]”: 7.99 ± 0.45.
As to “ATAAATAAAAATACATGAACAGGTCAGGTTATTTTT [CACACA_negctrl_site1007]”, the “gcPBM binding intensity (ln)” value stood at 7.29 ± 0.61.
For “TGTATAATATTTGGTGCACACAAATTAACAACTGTT [CACACA_site9245]”, the “gcPBM binding intensity (ln)” value was found to be 11.1 ± 0.54.
Next, “GAACAAAATTTTATATGTACATAATATTTATATATA [XGTACX_site3667]”: 8 ± 0.2; “GTATATTTTATTTTATGTACATATTCATTTTTTATT [XGTACX_site561]”: 8.3 ± 0.4; “CACCCTTTACACAAGGTGCATACTTTATTATATTTT [GTGCAC_site9778]”: 9.305 ± 0.049.
For “AATTTAATATAATGCACACATAAAAAAAAAAAAAAA [CACACA_site123]”, the “gcPBM binding intensity (ln)” value stood at 11.2 ± 0.78.
As for “AAAAATAAACAATATATAGTTATATATATATATATA [TGCATGCA_negctrl_site82]”, the figure is 9.29 ± 0.69; as for “ATATTATGTGATTGTGCACACTGGAGATTTTTTTTA [CACACA_site1453]”, 10.9 ± 0.17; as for “TTTTTTTTCTAAATTATATGAAAATATATGTTATGT [GTGCAC_negctrl_site85]”, 7.79 ± 0.23.
As for “ATATATATATATAGTGCACACTTAAGAATATAAAGA [CACACA_site4771]”, the figure is 11.5 ± 0.27; as for “ACATATATATATATATATATATATATATTACATTTA [CACACA_negctrl_site627]”, 8.54 ± 0.28; as for “TTATATTTTACAAATGCACACATAATTTTTTTTTTT [CACACA_site8890]”, 9.04 ± 0.19.
Next, “GGATTATTTATAGGAGTGCATACATATATATATATA [GTGCAC_site9454]”: 9.76 ± 0.071; “ATAAATCAAATGCACACACACAAAAAAAAAAAAAAA [CACACA_site6221]”: 9.31 ± 0.16.
As to “TTTTTAATTCAAAAAATAATATATTATATTTCAAAT [CACACA_negctrl_site737]”, the “gcPBM binding intensity (ln)” value was 7.38 ± 0.48.
Next, “CTATAATATTAGTGCACACACAAAAATGTACTAAAC [CACACA_site6442]”: 11.6 ± 0.62; “GCATATATGGATATATAGGTATATATAAATGCAATA [GTGCAC_negctrl_site24]”: 7.82 ± 0.71.
As for “TTTTTATTTTTTGTCTGTACATATATAAATTTATTA [XGTACX_site1525]”, the figure is 7.88 ± 0.47; as for “TTTTTAATCAGAAATATTTATTAAAGAATTTTATAG [GTGCAC_negctrl_site725]”, 7.32 ± 0.34; as for “ATTATTCATTTATGTAGTACATTTTAATACATTTAA [XGTACX_site3599]”, 7.75 ± 0.6.
As for “ATCGTGTTAAATGTTGTGCACATATAAATTACAAAA [GTGCAC_site9822]”, the figure is 10.605 ± 0.007; as for “TATGTAATAAAATATACACACAATATACTTATATAT [CACACA_site3682]”, 7.53 ± 0.55; as for “TGTTATTAAAATATAGTGCATAATTAACCATTATAA [GTGCAC_site9594]”, 10.8 ± 0.65.
Turning to “ACACATATGACAAATAGTACATAAATATATAAATAT [XGTACX_site7141]”, the “gcPBM binding intensity (ln)” value is 7.79 ± 0.28.
As for “AAGAAGAGTTATTGTAGTACATTTTTAAATGTAATA [XGTACX_site7664]”, the figure is 7.73 ± 0.34; as for “GTTGAAAAAAAAAATGCACACGCATACATATAATAT [CACACA_site8117]”, 8.71 ± 0.29.
As for TATGTTTTTGAATGAGTGCATTAAAATAAAACATTT, the figure is 11.3 ± 0.61; as for “ATATATATATATATTTGTACATAATATATATATGCA [XGTACX_site1795]”, 9.28 ± 0.48.
